Calls of active or inactive are those of the source. Calls follow the shape of the dose curve; as a rule, active = well fitted activation curve with a large enough effect; inconclusive = small, poorly fitted or top-dose-only effect; inactive = no such curve, though single readings can be large or run the other way.

Our source for the outcome values is PubChem BioAssay (NCATS).

Cytochrome P450 3A4 (Homo sapiens), sequence (P08684 whole entry, looked up): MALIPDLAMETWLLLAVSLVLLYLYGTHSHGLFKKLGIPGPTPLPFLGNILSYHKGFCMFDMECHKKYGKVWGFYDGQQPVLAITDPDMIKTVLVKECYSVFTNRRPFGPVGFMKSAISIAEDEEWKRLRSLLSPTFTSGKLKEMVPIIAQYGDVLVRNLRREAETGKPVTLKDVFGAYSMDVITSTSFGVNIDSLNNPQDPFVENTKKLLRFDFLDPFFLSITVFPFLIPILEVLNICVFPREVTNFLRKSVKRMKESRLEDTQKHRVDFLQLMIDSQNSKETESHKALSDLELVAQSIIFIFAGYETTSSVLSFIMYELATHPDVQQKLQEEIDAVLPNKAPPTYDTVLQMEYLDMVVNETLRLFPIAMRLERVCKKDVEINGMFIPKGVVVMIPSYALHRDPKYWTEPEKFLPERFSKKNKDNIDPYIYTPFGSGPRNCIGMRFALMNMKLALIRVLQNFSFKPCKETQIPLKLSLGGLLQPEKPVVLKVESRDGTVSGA

The test concerns the target Cytochrome P450 3A4 (Homo sapiens) (UniProt P08684). Briefly: qHTS Assay for Activators of Cytochrome P450 3A4 (AID 885). Also: nearly all actives have a fitted effect of over 65% in size. The note with it: recombinant CYP3A4, Luciferin-PPXE luminescence, 60 min; series mostly up to 57.1 µM. The method, then: NIH Molecular Libraries Screening Centers Network [MLSCN]
NIH Chemical Genomics Center [NCGC]
The P450 gene superfamily is involved in the metabolism and clearance of xenobiotics. This assay used human CYP3A4 to measure the dealkylation of luciferin-6' phenylpiperazinylyl (Luciferin-PPXE; […]) to luciferin. The luciferin is then measured by luminescence after the addition of a luciferase detection reagent. Luciferin-PPXE concentration in the assay was equal to its KM for CYP3A4. Inhibitors and some substrates limit the production of luciferin, and decrease measured luminescence; activators increase the production of luciferin and luminescence.
NCGC Assay Protocol Summary:
Two uL of enzyme and substrate mix (final concentrations: 20nM CYP3A4, 25uM Luciferin-PPXE, 200mM KPO4) were dispensed into a white, solid bottom 1536-well microtiter plate. 23nL of compound was transferred by a pin tool. The plate was incubated at RT for 10 min. Two uL of an NADPH regeneration solution (Promega supplied reagent) was dispensed and the reaction was allowed to continue for 60 min at RT. Then the reaction was stopped by reconstituted luciferin detection buffer. After another 20 min of incubation the plate was read on the ViewLux (Perkin Elmer) at 60 sec exposure and 2x2 binning. This protocol was carried out with Promega-Glo reagents and further information can be found at http://www.promega.com/tbs/tb325/tb325.pdf. Data were normalized to the to AC100 inhibition (57 uM ketoconazole).
Keywords: P450, CYP2D6, Luciferase, MLSMR, MLSCN, NIH Roadmap, qHTS, NCGC
Take `Cc1nc(-c2ccc(-c3ccc(C(=O)N4CCc5cc6c(cc54)C4(CCN(C)CC4)CO6)cc3)c(C)c2)no1`: the result was inactive.

As for `O=C(O)Cc1cnc[nH]1`, the outcome was inactive.

As for `c1ccc2sc(C3(N4CCCCC4)CCCCC3)cc2c1`, the outcome was inactive.

Regarding `c1cc2ccc3cccc4ccc(c1)c2c34`, the outcome was inactive.

`COc1cc2c(cc1OC)[C@@H]1C(=O)c3ccc4c(c3O[C@@H]1CO2)C=CC(C)(C)O4`: the outcome was inactive.

As for `C[C@]12N[C@H](Cc3ccccc31)c1ccccc12`, the outcome was inactive.

For `CC(C)c1ccc2c(c1)c(SC(C)(C)C)c(CC(C)(C)C(=O)O)n2Cc1ccc(Cl)cc1`, the outcome was inactive.

As for `CCOP(=O)(NC(C)C)Oc1ccc(SC)c(C)c1` (stereo not drawn), the outcome was inactive.

On to `CCCCCC[C@H]1C(=O)O[C@H](C)[C@H](NC(=O)c2cccc(NC=O)c2O)C(=O)O[C@@H](C)[C@@H]1OC(=O)CC(C)C`, for which the outcome was inactive.

Consider `CCCCc1ccc(C(=O)O)nc1`, for which the outcome was inactive.

Take `COC(C)(C)CCCC(C)C/C=C/C(C)=C/C(=O)OC(C)C` (stereo not drawn): the outcome was inactive.

Regarding `Nc1ccccc1N`, the result was inactive.

`CC[C@@H]1C(=O)OC[C@@H]1Cc1cncn1C`: the result was inactive.

In the case of `COc1ccc2c(c[n+](C)c3c4cc5c(cc4ccc23)OCO5)c1OC`, the outcome was inactive.

Turning to `CC1=NN=C(c2ccc(N)cc2)c2cc3c(cc2C1)OCO3`, the outcome was inactive.

Consider `NCCc1c[nH]c2ccc(O)cc12`, for which the result was inactive.

With `O=c1cccc2n1CC1CNC[C@H]2C1`, the outcome was inactive.

Turning to `CCCN1CCO[C@@H]2c3cc(O)ccc3OC[C@H]21`, the outcome was inactive.

On to `Cc1nccc2c1[nH]c1ccccc12`, for which the outcome was inactive.

Turning to `CCCN1CCO[C@@H]2c3cc(O)ccc3OC[C@@H]21`, the outcome was inactive.

`CCCCOC(=O)c1ccccc1C(=O)OCc1ccccc1`: the outcome was inactive.

As to `CC(C)Oc1cccnc1N(C)C1CCN(Cc2ccccc2)CC1`, the outcome was inactive.

As to `CC[C@@]1(O)C(=O)OCc2c1cc1n(c2=O)Cc2cc3ccccc3nc2-1`, the outcome was inactive.

Take `CC(C)(O)C(=O)Nc1ccc([N+](=O)[O-])c(C(F)(F)F)c1`: the result was inactive.

In the case of `Nc1ccc(Cl)cc1N`, the outcome was inactive.

Regarding `O=S(=O)(c1ccc(Cl)cc1)c1ccc(Cl)cc1`, the result was inactive.

Turning to `O=[N+]([O-])c1c2ccccc2cc2ccccc12`, the result was inactive.

As to `COc1ccc(C(=O)c2c(C)n(CCN3CCOCC3)c3cc(I)ccc23)cc1`, the outcome was inactive.
